Several values for one entry are separate records, joined by “and”; a condition that tells them apart may be missing. Equal values may be shown once. This is part of a sample that, as a whole, favours compounds with a hit. Of some 79,000 tested, about 15% had one in any assay. Where a structure was tested more than once in an assay, its records may differ in their call. Activity calls are given as the source filed them. Rule as the data show it: active = growth inhibition above about 70%; inactive = the rest.
Columns and labels:
[1] = NCI Yeast Anticancer Drug Screen. Data for the mec2-1 strain (AID 157); conditions: S. cerevisiae mec2-1 strain, stronger effect = higher value
In short: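 Test agents were screened against the mec2-1 yeast strain, with defined DNA repair or cell cycle alteration. Growth was scored as inhibition against vehicle-only controls.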

[2] = NCI Yeast Anticancer Drug Screen. Data for the sgs1 mgt1 strain (AID 161);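 also: 0% = growth of cultures given vehicle only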; conditions: S. cerevisiae sgs1 mgt1 strain, stronger effect = higher value
In short: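 Test agents were incubated with a DNA-repair-mutant yeast strain. Growth was then read and compared against vehicle-treated controls.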

[3] = NCI Yeast Anticancer Drug Screen. Data for the cln2 rad14 strain (AID 165);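 also: 0% = growth equal to vehicle treated cultures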; conditions: S. cerevisiae cln2 rad14 strain, stronger effect = higher value
In short: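 Growth of compound-exposed yeast (cln2 rad14 genotype) measured and expressed as inhibition relative to vehicle.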

[4] = NCI Yeast Anticancer Drug Screen. Data for the bub3 strain (AID 167); conditions: S. cerevisiae bub3 mutant strain, stronger effect = higher value
In short: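 Mutant yeast screening strain plus compound; vehicle-treated cultures serve as the 0% inhibition reference.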

[5] = NCI Yeast Anticancer Drug Screen. Data for the mlh1 rad18 strain (AID 175); conditions: S. cerevisiae mlh1 rad18 strain growth inhibition, stronger effect = higher value
In short: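 In this whole-cell yeast screen, a strain with altered DNA damage repair is challenged with compound, and its growth is measured against matched vehicle-treated controls.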

[6] = NCI Yeast Anticancer Drug Screen. Data for the rad50 strain (AID 155);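 also: 0% = growth of vehicle-only cultures of the same strain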; conditions: S. cerevisiae rad50 strain growth inhibition, stronger effect = higher value
In short: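 Vehicle-treated cultures provide the reference for the growth inhibition reported for compound-exposed, repair-deficient yeast.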

[7] = at 5.0 µM (retest, dose inferred, filed as 0.5)
[8] = at 50.0 µM (retest, dose inferred, filed as 5.0)

Row | SMILES | growth inhibition [1, 7] | growth inhibition [1, 8] | growth inhibition ([1]; at 50.0 µM) | growth inhibition [2, 7] | growth inhibition [2, 8] | growth inhibition ([2]; at 50.0 µM) | growth inhibition [3, 7] | growth inhibition [3, 8] | growth inhibition ([3]; at 50.0 µM) | growth inhibition [4, 7] | growth inhibition [4, 8] | growth inhibition ([4]; at 50.0 µM) | growth inhibition [5, 7] | growth inhibition [5, 8] | growth inhibition ([5]; at 50.0 µM) | growth inhibition ([6]; at 50.0 µM) | growth inhibition [6, 7] | growth inhibition [6, 8]
1 | CN(C)Cc1cc(CN(C)C)c(O)c(CN(C)C)c1 | 2% (inactive) | 2% (inactive) | -58.3% (inactive) and 59.9% (inactive) | 4% (inactive) | 11% (inactive) | 0.25% (inactive) and 2.75% (inactive) | -3% (inactive) | -8% (inactive) | -24.1% (inactive) and -31.1% (inactive) | 14% (inactive) | 39% (inactive) | -43.5% (inactive) and 65.3% (inactive) | -6% (inactive) | -9% (inactive) | -22.2% (inactive) and 48.1% (inactive) |  |  | 
2 | COc1cc(O)c2c(c1)C(=O)c1cc3c(c(O)c1C2=O)C(OC1OC(C)C(OC)C(O)C1OC)C(OC)C(C)(O)C3=O (stereo unspecified) | 24% (inactive) | 98% (active) | 99.2% (active) and 93% (active) | 20% (inactive) | 98% (active) | 99.5% (active) and 92.3% (active) | 22% (inactive) | 98% (active) | 98.3% (active) and 89.2% (active) | -6% (inactive) | 98% (active) | 99% (active) and 90.5% (active) | 29% (inactive) | 96% (active) | 99.2% (active) and 90.9% (active) |  |  | 
3 | COc1nc2nc(C(O)C(O)CO)cnc2c(=O)n1C (stereo unspecified) |  |  | -6.55% (inactive) [middle of 4 runs] |  |  | -5.2% (inactive) [middle of 4 runs] |  |  |  |  |  | 7.15% (inactive) [middle of 4 runs] |  |  |  | -5.55% (inactive) [middle of 4 runs] |  | 
4 | O=C1C=C(c2c(O)ccc3ccccc23)c2ccccc2C1=O | 73% (active) and 21% (inactive) | 99% (active) and 98% (active) | 98.8% (active) and 85% (active) |  |  |  | 59% (inactive) and 36% (inactive) | 99% (active) and 98% (active) | 98.7% (active) and 89.3% (active) | 46% (inactive) and 40% (inactive) | 99% (active) and 97% (active) | 98.7% (active) and 90.3% (active) | 94% (active) and 73% (active) | 98% (active) and 97% (active) | 98.7% (active) and 90.2% (active) | 98.9% (active) and 85.8% (active) | 48% (inactive) and 29% (inactive) | 98% (active)
5 | COc1cc2c(cc1O)CC[n+]1cc3c(OC)c(OC)ccc3cc1-2 |  |  | -20% (inactive) and -15.3% (inactive) and 0.25% (inactive) |  |  | -20.8% (inactive) and 0.8% (inactive) and 20.3% (inactive) |  |  | 9.65% (inactive) and 5.15% (inactive) and -13.2% (inactive) |  |  | -15.4% (inactive) and -3.15% (inactive) and 15.6% (inactive) |  |  | -11.1% (inactive) and -69.1% (inactive) and 0% (inactive) | -56% (inactive) and 3.1% (inactive) and -3% (inactive) |  | 
6 | ClCCCN(CCCCl)c1ccc(C=Nc2cccc(Cl)c2)cc1 | -4% (inactive) | 8% (inactive) | -1.2% (inactive) |  |  |  | 8% (inactive) | 88% (active) | 86.2% (active) | -4% (inactive) | -14% (inactive) | -13% (inactive) | 17% (inactive) | 89% (active) | 78.5% (active) | 91.3% (active) | 16% (inactive) | 89% (active)
7 | OC1C(O)C(O)C(O)C(O)C1O (stereo unspecified) |  |  |  |  |  |  |  |  |  |  |  | 0.4% (inactive) [middle of 5 runs] |  |  | 4.3% (inactive) [middle of 5 runs] |  |  | 
8 | CCCCCCCCCCCCOC(=O)C(C)OC(C)=O (stereo unspecified) | -1% (inactive) and 1% (inactive) | 99% (active) and 98% (active) | 98.5% (active) and 98.8% (active) | 2% (inactive) and 5% (inactive) | 99% (active) | 99.2% (active) and 7.6% (inactive) | -1% (inactive) and 5% (inactive) | 97% (active) and 92% (active) | 98.8% (active) and 96.5% (active) | 1% (inactive) | 99% (active) and 96% (active) | 98% (active) and 99.1% (active) | -10% (inactive) and 2% (inactive) | 99% (active) | 98.7% (active) and 99% (active) |  |  | 
9 | COC(=O)CSC(=S)N1CCOCC1 | 9% (inactive) | 4% (inactive) | -5.75% (inactive) |  |  |  | 7% (inactive) | -4% (inactive) | -38% (inactive) | -3% (inactive) | -5% (inactive) | -10.1% (inactive) | 4% (inactive) | 5% (inactive) | 24.2% (inactive) | -6.85% (inactive) | 2% (inactive) | 6% (inactive)
10 | COC(=O)C1C(O)C(C)C(O)C(C)C=C(C)C2=C3C(=C(C)C(=O)c4c(O)c(c(C)c(OC(C)=O)c43)NC(=O)C(C)=C/C=C\C(C)C(O)C(C)C1O)OCO2 (stereo unspecified) | -14% (inactive) | -42% (inactive) | 22.1% (inactive) and -8.55% (inactive) |  |  |  | -10% (inactive) | 10% (inactive) | 28.6% (inactive) and 3% (inactive) | -31% (inactive) | -27% (inactive) | 37.9% (inactive) and 8.2% (inactive) | -36% (inactive) | -3% (inactive) | 17.6% (inactive) and 8.65% (inactive) | 53.1% (inactive) and 5.45% (inactive) | -11% (inactive) | -37% (inactive)
11 | O=C1c2cc3c(cc2CC12Cc1ccccc1C2)CCC3 | 15% (inactive) | 15% (inactive) | 2.25% (inactive) | 22% (inactive) | 54% (inactive) | 46.9% (inactive) | 10% (inactive) | 16% (inactive) | 16.8% (inactive) | 24% (inactive) | 51% (inactive) | 50% (inactive) | 19% (inactive) | 23% (inactive) | 17.4% (inactive) |  |  | 
12 | O=C(O)/C(=C(/c1ccccc1)c1ccc(Cl)cc1)c1ccccc1 | 37% (inactive) | 100% (active) | 32.6% (inactive) and -26.5% (inactive) | 46% (inactive) | 100% (active) | 81.8% (active) and 89.8% (active) | 55% (inactive) | 99% (active) | 94.2% (active) and 91.3% (active) | 43% (inactive) | 99% (active) | 49.7% (inactive) and 90.3% (active) | 69% (inactive) | 98% (active) | 97.4% (active) and 89.5% (active) |  |  | 
13 | CC(C)C(N)C(=O)NC(C(=O)NC(C(=O)O)C(C)C)C(C)C (stereo unspecified) |  |  | 6.8% (inactive) [middle of 6 runs] |  |  | 3.35% (inactive) [middle of 6 runs] |  |  |  |  |  | 6.2% (inactive) [middle of 6 runs] |  |  |  | -1.6% (inactive) [middle of 6 runs] |  | 
14 | Nc1nnc(/C=C/c2ccccc2)o1 | 8% (inactive) | -21% (inactive) | -21.6% (inactive) |  |  |  | 1% (inactive) | -4% (inactive) | 42.2% (inactive) | 1% (inactive) | -4% (inactive) | -1.9% (inactive) | 7% (inactive) | 21% (inactive) | -10.2% (inactive) | 19.5% (inactive) | 2% (inactive) | -22% (inactive)
15 | C[Si]1(C)CN(CCN)C[Si](C)(C)O1 | 1% (inactive) | 9% (inactive) | 4.25% (inactive) and 49.5% (inactive) | 2% (inactive) | 0% (inactive) | -15.4% (inactive) and 76.5% (active) | 2% (inactive) | -3% (inactive) | -20.3% (inactive) and 45% (inactive) | -2% (inactive) | -4% (inactive) | -3.65% (inactive) and 68.4% (inactive) | 0% (inactive) | -2% (inactive) | -1.3% (inactive) and 62.6% (inactive) |  |  | 
16 | COC1OCC(O)C(O)C1O (stereo unspecified) |  |  | 8.15% (inactive) [middle of 4 runs] |  |  | 1.2% (inactive) [middle of 4 runs] |  |  | -8.1% (inactive) [middle of 4 runs] |  |  |  |  |  | -7.4% (inactive) [middle of 4 runs] | -2.4% (inactive) [middle of 4 runs] |  | 
17 | O=c1[nH]c(SCc2c(Cl)c(Cl)c(Cl)c(Cl)c2Cl)nc(=S)[nH]1 | 10% (inactive) | 44% (inactive) | 38.8% (inactive) | 3% (inactive) | 95% (active) | 92.8% (active) | -36% (inactive) | 67% (inactive) | 43.1% (inactive) | 14% (inactive) | 55% (inactive) | 65.8% (inactive) | 2% (inactive) | 86% (active) | 70.8% (active) |  |  | 

From PubChem BioAssay (NCI)
